Screens deposited in PubChem BioAssay by ICCB-Longwood Screening Facility, Harvard Medical School.
The sample as a whole holds a higher share of hits than the screen did.
MgrA DNA FP: S. aureus MgrA-DNA binding modulation; fluorescence polarization; hit rate 0.13% among 84,000; inhibition, % (concentration not given with the values); in the data active = inhibition above about 30%, passing the limit was not always enough;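 note: 0% = protein plus DNA without compound and 100% = DNA alone without protein; higher means less MgrA bound to DNA so lower polarization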
An asterisk follows results filed as active.

SMILES	MgrA DNA FP
CC1(C)CC(=O)C2=C(C1)OC(N)=C(C#N)C2c1ccccc1 (stereo not drawn)	2.2
N#Cc1c(N)n(-c2ccccc2)c2nc3ccccc3nc12	1.1
N#Cc1sc2nnc(-c3ccncc3)n2c1N	3.1
CCC(C)NC(=O)c1cccc2c1SCCC2=O (stereo not drawn)	1.4
CN(C(=O)c1noc2c1COc1ccccc1-2)c1cccc(C(F)(F)F)c1	-1.1
CC1(C)CC(=O)C2=C(C1)OC(c1cccs1)C(C#N)=C2N (stereo not drawn)	98.5*
